# An excerpt weighted towards active compounds, which were near 2.9% of everything screened.
# D3 ag – activates the human D3 dopamine receptor. max activation, %. P35462. D3R DiscoveRx beta-arrestin cells, luminescence, 90 min. 0.58% of 410,000 active; in the data active = max activation above about 30%; also: 0% is about no effect
# Target sequence (P35462 whole entry, looked up): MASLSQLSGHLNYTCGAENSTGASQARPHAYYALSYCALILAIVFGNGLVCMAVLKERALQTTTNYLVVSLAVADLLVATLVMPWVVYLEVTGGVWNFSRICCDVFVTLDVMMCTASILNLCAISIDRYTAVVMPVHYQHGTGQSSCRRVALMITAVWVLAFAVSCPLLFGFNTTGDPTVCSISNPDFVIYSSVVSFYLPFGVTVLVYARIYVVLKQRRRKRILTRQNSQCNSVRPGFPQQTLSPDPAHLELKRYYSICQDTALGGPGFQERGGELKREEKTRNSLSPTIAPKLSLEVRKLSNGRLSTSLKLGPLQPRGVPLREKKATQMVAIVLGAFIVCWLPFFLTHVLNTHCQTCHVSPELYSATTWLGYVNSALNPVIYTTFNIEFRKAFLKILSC
#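 Agonist mode: compounds and dopamine controls were applied to plated cells for 90 min at 37 degrees C after an overnight attachment at 1500 cells/well. Luminescent read-out followed 30 - 60 minutes at room temperature with DiscoveRx detection reagent.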
# D3 antag – blocks the human D3 dopamine receptor; max response, negative = inhibition, %; AID 652054; D3R cells, DiscoveRx beta-arrestin luminescence, antagonist mode; hits give low values; 2.5% of 360,000 active; in the data active = max response below about -50%; inconclusive = no clear call, values can overlap the other calls; also: % is scaled to controls: 0 for no effect and ±100 for the full control effect
#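 Cells plated overnight at 1500 cells/well, then exposed to library compounds with dopamine controls for 90 minutes at 37 degrees C. DiscoveRx reagent added for 30–60 minutes at room temperature; luminescence read, quantitative HTS format.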
# B2AR arrestin – agonists driving beta-arrestin recruitment to human beta2-adrenergic receptor; P07550; beta-arrestin recruitment to beta2AR, cell-based reporter; Potency, µM (top dose mostly 46.1 µM), for inactives: top-dose activation, actives largely listed as activators; 0.02% of 330,000 active;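 also: potency is read from the fitted curve at half-maximal effect; 0% = DMSO controls and full agonism = EC100 isoproterenol or metaproterenol; nearly all actives have a fitted effect of over 65% in size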
# Integrin act MD – activators of alpha7 integrin expression for muscular dystrophy | Potency, µM (doses to about 38.3 µM), inactives show top-dose activation, most hits filed as activators | alpha7betagal myoblasts, beta-gal FDG fluorescence, 48 h | 0.064% of 350,000 active | AID 624291;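 also: potency is read from the fitted curve at half-maximal effect; 100% = response of the positive control SU9516; nearly all actives have a fitted effect of over 60% in size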
#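 Alpha7betagal+/- myoblasts (passage 13) were plated 16-24 hr, then exposed to compounds (1:260 dilution of DMSO stock) for 48 hours at 37C. After MPER lysis, β-galactosidase reporter activity was read as FDG fluorescence (ex 480/em 540) after 30 minutes.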
# IDH1 R132H inh – inhibitors of human mutant IDH1 R132H. IDH1-R132H enzyme, NADPH consumption, diaphorase/resazurin fluorescence. Potency, µM (top dose mostly 76.6 µM), for the others: at the highest dose activity change, negative = inhibition, hits mostly inhibitors. 0.093% of 390,000 active. O75874; also: potency is read from the fitted curve at half-maximal effect; % is scaled to controls: 0 for no effect and ±100 for the full control effect; nearly all actives have a fitted effect of over 65% in size
#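 IDH1-R132H (0.5 ug/mL dispensed) in pH 7.5 Tris buffer was preincubated 30 min with compound, then given a substrate mix of 0.016 mM NADPH and 2 mM alpha-KG for 80 min at room temperature; remaining NADPH was read by diaphorase/resazurin fluorescence.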
# The depositor's hits bear a star; ? = inconclusive; · = no result given; [ ] = remark or other dose. Unless noted, calls follow the shape of the dose curve; as a rule, active = well fitted curve in the direction sought with a large enough effect; inconclusive = small, poorly fitted or top-dose-only effect, or another doubt; inactive = no such curve, though single readings can be large; an effect the other way counts as inactive or inconclusive.
SMILES,D3 ag,D3 antag,B2AR arrestin,Integrin act MD,IDH1 R132H inh
COc1ccc(-n2c(SCC(=O)NC3CCCCC3)nc3c([nH]c4ccccc43)c2=O)cc1,3,·,·,·,-11%
O=C(NC1CCN(Cc2ccccc2)CC1)c1cccc(S(=O)(=O)Nc2ccc(Br)cc2)c1,-31,-57*,0%,-35%,3%
O=C(OCn1ncc(Br)c(Br)c1=O)c1ccccc1Cl,-33,-88*,0%,-63%,3%
O=P(O)(O)OCC(O)CO (configuration not stated),-10,·,·,·,·
COc1ccc(OCC(CO)N2CCN(c3ccccc3)CC2)cc1 (configuration not stated),37*,?,·,7%,0%
CC(=O)Nc1sc2c(c1CN1CCCC1)CCCC2,-8,-9,0%,0%,-1%
CCC(CC)C(=O)N(C)c1c(C)nc2c(OCc3cccc(Cl)c3)cccn12,-3,-62*,·,·,·
Cc1ccc(/C=C/C(=O)O)cc1S(=O)(=O)NCc1ccco1,41*,10,0%,24%,-9%
Cc1nn(-c2ccccc2)c2c1N(CC(=O)NCc1ccc(N(C)C)cc1)C(=O)CS2,-6,·,·,·,-11%
COc1ccccc1NC(=O)NCCCN1CCN(c2ccc(F)cc2)CC1,-21,·,·,·,-1%
Cc1cccnc1C(c1ccc(F)cc1)N(C)C(=O)C1CCN(CCOc2ccc(Cl)cc2Cl)CC1 (configuration not stated),-3,-74*,·,·,·
Cc1ccc(NC(=O)C2=C(O)c3ccccc3N(C)S2(=O)=O)cc1,-4,-1,0%,30%,9%
CCOc1ccc(OCc2ccc(C(=O)NCc3ccncc3)o2)cc1,6,11,-1%,-18%,0%
O=C(NCCc1ccc(Cl)cc1)C1CCN(c2ncnc3c2nc2n3CCCCC2)CC1,-9,·,·,·,14%
COc1cc2c(cc1OC)CN(CCC(C)c1ccc(Cl)cc1)CC2 (configuration not stated),-14,-91*,·,-52%,0%
CCOC(=O)/C(=C\c1ccc(OC(F)F)cc1)C1=Nn2c(nnc2-c2ccc(Cl)cc2)SC1,-9,-90*,0%,-54%,-6%
O=C(CCn1c(=O)c2ccccc2n(Cc2cccnc2)c1=O)NCc1ccc2c(c1)OCO2,-3,-59*,0%,-16%,-2%
O=C1C=C(c2ccc(Oc3ccccc3)cc2)C[C@@H](c2ccc(F)cc2)C1,-8,-73*,0%,-8%,-2%
Cc1ccc(C)c(NC(=O)c2nc(S(=O)(=O)Cc3ccc(F)cc3)ncc2Cl)c1,-29,·,·,·,-16%
CN1CCN(C(=O)c2cccc3c(-c4ccc(F)c(F)c4)coc23)CC1,-12,-100*,·,·,·
Cc1cc(NC2CCCCC2)nc2ccccc12,4,-67*,1%,-60%,8%
CC(=O)Nc1cc(C(=O)OCC(=O)c2ccc(Cl)cc2Cl)ccc1C,18,2,0%,13%,1%
CC(=O)SCC(Cc1ccccc1)C(=O)NCC(=O)OCc1ccccc1 (configuration not stated),·,·,-1%,·,·
Cc1ccc(OCCCNCCO)c(Br)c1,-2,-60*,0%,-47%,5%
O=[N+]([O-])c1ccc2ncnc(N3CCN(Cc4ccc5c(c4)OCO5)CC3)c2c1,43*,-17,0%,25%,7%
SMILES,D3 ag,D3 antag,B2AR arrestin,Integrin act MD,IDH1 R132H inh
Cc1ccc2cc(CN(Cc3ccc(F)cc3)Cc3nnnn3C3CCCC3)c(=O)[nH]c2c1,-26,7,0%,-7%,0%
Cn1c(CN2CCCC2)c(C#N)c2ccccc21,-12,-86*,4%,7%,13%
O=[N+]([O-])c1ccc(S(=O)(=O)NN=Cc2ccc(Cl)c(Cl)c2)cc1,7,-51*,·,-17%,-1%
CCOC(=O)C1(CCOc2ccccc2)CCN(Cc2cccc(OCCO)c2)CC1,-12,-16,0%,-16%,1%
CC1(C)C2CCC(CN=C(N)CSS(=O)(=O)O)C1C2 (configuration not stated),-18,-99*,·,29%,-2%
NCCCC[C@H](N)C(=O)O,11,·,·,·,·
CCN1C(=O)C(=Cc2cccc(OC)c2Oc2ccc([N+](=O)[O-])cc2[N+](=O)[O-])SC1=S,-27,-70*,0%,-57%,9%
CCCN1Cc2cccc(C(=O)NCCc3ccccc3)c2C1=O,-1,-1,0%,?,-2%
Cc1ccc(-n2nc(CO)c(C(=O)NCc3ccccn3)n2)cc1C,-7,·,·,·,1%
CCC1(c2ccccc2)NC(=O)N(CC(=O)NNC(=O)CCN2CCN(c3ccccc3)CC2)C1=O (configuration not stated),-11,-56*,0%,-4%,12%
COc1ccc(CCNC(=O)c2ccc3c(c2)CCN3S(=O)(=O)c2ccccc2)cc1,7,·,·,·,20%
CCCS(=O)(=O)N1CCN(CC2CC3C=CC2C3)CC1 (configuration not stated),-6,-21,-1%,13%,1%
COc1ccc(NC(=O)C2(C)CCN2CCc2ccccc2)cc1OC (configuration not stated),72*,2,·,·,·
CCOc1ccc(C2=NC(c3cccs3)=Nc3ccc(CC)cc3N2)cc1OCC,-12,·,·,·,-8%
Cc1ccc(C)c(N2CCN(S(=O)(=O)c3cc(C(=O)Nc4ccccc4C(F)(F)F)ccc3F)CC2)c1,-2,·,·,·,-6%
CCC1Nc2ncnc(N3CCN(c4ccccc4)CC3)c2N(Cc2ccc(OC)cc2)C1=O (configuration not stated),-56,-149*,0%,-37%,1%
O=C(/C=C/c1ccccc1Cl)c1ccc(O)cc1,-13,-16,4%,-44%,3%
Cc1cc(NC(=O)c2ccc(NC(=O)CCS(=O)(=O)c3cccs3)cc2)ccc1Br,5,·,·,·,-7%
Cc1ccc(NC(=O)CSCc2cnn(-c3ccccc3)c2-n2cccc2)c(Cl)c1,70*,·,·,·,-5%
C/C(=N\NC(=O)c1ccc(F)cc1)c1ccccn1,-17,-113*,4%,-14%,11%
Cc1oc2ccc(O)c(CN3CCOCC3)c2c1C(=O)Nc1ccc(C(C)C)cc1,-1,·,·,·,38%
Cc1ccc(N=C2C(=S)N(c3ccc(C)cc3)C(=N)N2/N=C/c2ccc(Cl)cc2)cc1,0,-51*,0%,-31%,-2%
Cc1ccccc1NC(=O)c1ccc(CN2CCC(Cc3ccccc3)CC2)cc1,-19,-64*,0%,-54%,3%
NC(=O)C1(N2CCCCC2)CCN(Cc2ccc(F)cc2)CC1,-28,-88*,-1%,-8%[7.66 µM],11%
